Laboratory results from PubChem BioAssay (Tox21).
Results filed as inconclusive are left out. The source made the active and inactive calls. Calls follow the shape of the dose curve; as a rule, active = well fitted curve in the direction sought with a large enough effect in the repeat runs; inconclusive = weak or mixed curves; inactive = no such curve, though single readings can be large; an effect the other way counts as inactive or inconclusive.

Legend:
[1] = Caspase-3/7 induction in HepG2 cells by small molecules, qHTS assay (AID 1346978); also: nearly all actives have a fitted effect of over 15% in size
Summary of the method: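 Caspase-3/7 induction was measured by Caspase-Glo 3/7 luminescence (30 min, room temperature) after a 17 hr compound exposure of wild-type HepG2 cells seeded at 2,000 per well and pre-incubated 5 hr.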

[2] = Caspase-3/7 induction in CHO-K1 cells by small molecules, qHTS cell viability counter screen (AID 1346979); also: nearly all actives have a fitted effect of over 35% in size; also: potency is read from the fitted curve at half-maximal effect
Summary of the method: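 Cells (CHO-K1, wild type) are plated at 1,500 per well and incubated 5hr. Test compounds in DMSO are then pinned in, followed by 16hr at 37C and 5% CO2. Viability is read by CellTiter-Fluor fluorescence after 1hr.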

[3] = Caspase-3/7 induction in CHO-K1 cells by small molecules, qHTS assay (AID 1346980); also: nearly all actives have a fitted effect of over 15% in size
Summary of the method: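 Luminescent Caspase-Glo 3/7 read (30min, room temperature) quantified apoptosis induction. Cells were wild-type CHO-K1, treated with compound for 17hr at 37 C and 5% CO2.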

[4] = Caspase-3/7 induction in HepG2 cells by small molecules, qHTS cell viability counter screen (AID 1346981); also: nearly all actives have a fitted effect of over 30% in size; also: potency is read from the fitted curve at half-maximal effect; as to activity change, negative = cytotoxicity: series mostly up to about 92 µM
Summary of the method: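 Multiplexed with the caspase-3/7 assay: HepG2 cells, 16 hr compound treatment, CellTiter-Fluor viability detection by fluorescence.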

[5] = molecular target: Nuclear receptor subfamily 1 group I member 2 (Rattus norvegicus) (UniProt Q9R1A7); test: Rat pregnane X receptor (rPXR) activation by small molecules, qHTS assay (AID 1346983); settings: rPXR luciferase reporter cells, One-Glo luminescence, 24 h; max activation: stronger effect = higher value; also: nearly all actives have a fitted effect of over 20% in size
Chain of Nuclear receptor subfamily 1 group I member 2 (Rattus norvegicus) (Q9R1A7 whole entry, looked up): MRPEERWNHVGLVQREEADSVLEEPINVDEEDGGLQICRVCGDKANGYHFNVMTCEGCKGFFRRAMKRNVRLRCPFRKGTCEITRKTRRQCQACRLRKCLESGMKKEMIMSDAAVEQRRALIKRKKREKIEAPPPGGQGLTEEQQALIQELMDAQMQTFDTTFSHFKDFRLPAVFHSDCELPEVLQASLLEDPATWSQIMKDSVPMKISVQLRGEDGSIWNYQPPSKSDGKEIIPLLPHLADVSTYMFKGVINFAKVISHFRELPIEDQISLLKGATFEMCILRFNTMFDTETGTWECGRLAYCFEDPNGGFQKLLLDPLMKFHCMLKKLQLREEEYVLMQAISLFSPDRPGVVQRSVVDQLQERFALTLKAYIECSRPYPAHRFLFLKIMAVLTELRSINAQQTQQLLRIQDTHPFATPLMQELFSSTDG
Summary of the method: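 Luminescent readout (One-Glo luciferase, 30 min room temperature) followed 24 hr compound treatment at 37 C of rPXR cells plated 2,000 per well and preincubated 5hr; qHTS format with compounds delivered in DMSO.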

[6] = molecular target: Nuclear receptor subfamily 1 group I member 2 (Homo sapiens) (UniProt O75469); test: CYP3A4 induction through human pregnane X receptor (PXR) by small molecules, qHTS assay (AID 1346984); also: nearly all actives have a fitted effect of over 40% in size; also: potency is read from the fitted curve at half-maximal effect
Chain of Nuclear receptor subfamily 1 group I member 2 (Homo sapiens) (O75469 whole entry, looked up): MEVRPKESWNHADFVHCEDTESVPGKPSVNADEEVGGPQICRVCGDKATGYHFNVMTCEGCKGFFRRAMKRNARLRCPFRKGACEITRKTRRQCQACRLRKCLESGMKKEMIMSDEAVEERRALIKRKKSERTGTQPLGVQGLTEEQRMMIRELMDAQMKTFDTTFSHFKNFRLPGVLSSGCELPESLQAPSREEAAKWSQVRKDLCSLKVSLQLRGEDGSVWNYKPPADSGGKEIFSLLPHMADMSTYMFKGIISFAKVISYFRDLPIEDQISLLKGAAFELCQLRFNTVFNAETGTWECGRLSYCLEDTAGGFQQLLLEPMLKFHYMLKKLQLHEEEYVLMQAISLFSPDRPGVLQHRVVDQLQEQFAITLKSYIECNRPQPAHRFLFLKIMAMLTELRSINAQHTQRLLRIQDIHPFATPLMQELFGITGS
Summary of the method: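 qHTS, concentration-response format: HepG2 DPX-2 line, PXR/CYP3A4-luc. Exposure 24 h, 37C. Substrate Luciferin-IPA 3uM final, 3 h. Detection One-Glo, 30 min RT.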

[7] = molecular target: Cytochrome P450 2D6 (Homo sapiens) (UniProt P10635); test: Cytochrome P450 Family 2 Subfamily D Member 6 (CYP2D6) small molecule antagonists: luciferase reporter qHTS assay (AID 1671196); also: nearly all actives have a fitted effect of over 50% in size; also: potency is read from the fitted curve at half-maximal effect; as to activity change, negative = inhibition: series mostly up to about 120 µM
Chain of Cytochrome P450 2D6 (Homo sapiens) (P10635 whole entry, looked up): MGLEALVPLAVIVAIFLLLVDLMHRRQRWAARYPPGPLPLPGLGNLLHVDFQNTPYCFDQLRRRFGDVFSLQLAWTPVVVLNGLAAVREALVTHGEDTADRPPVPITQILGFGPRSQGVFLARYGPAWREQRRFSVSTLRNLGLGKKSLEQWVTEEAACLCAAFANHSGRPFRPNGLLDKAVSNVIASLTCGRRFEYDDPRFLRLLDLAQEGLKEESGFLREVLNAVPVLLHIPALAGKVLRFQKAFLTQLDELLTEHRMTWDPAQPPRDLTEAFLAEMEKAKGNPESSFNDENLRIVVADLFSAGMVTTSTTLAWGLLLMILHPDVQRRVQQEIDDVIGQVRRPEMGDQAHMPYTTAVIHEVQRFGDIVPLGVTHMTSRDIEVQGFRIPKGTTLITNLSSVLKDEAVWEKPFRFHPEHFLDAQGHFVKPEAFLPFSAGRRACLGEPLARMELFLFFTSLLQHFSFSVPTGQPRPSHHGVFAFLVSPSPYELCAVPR
Summary of the method: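 Luminescence (RLU), read 20 min after detection reagent, indicated CYP2D6 conversion of proluciferin to luciferin during a 1 h NADPH-dependent reaction at room temperature.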

[8] = molecular target: Cytochrome P450 2C19 (Homo sapiens) (UniProt P33261); test: Cytochrome P450 Family 2 Subfamily C Member 19 (CYP2C19) small molecule antagonists: luciferase reporter qHTS assay (AID 1671197); also: nearly all actives have a fitted effect of over 65% in size; also: potency is read from the fitted curve at half-maximal effect; as to activity change, negative = inhibition: series mostly up to about 120 µM
Chain of Cytochrome P450 2C19 (Homo sapiens) (P33261 whole entry, looked up): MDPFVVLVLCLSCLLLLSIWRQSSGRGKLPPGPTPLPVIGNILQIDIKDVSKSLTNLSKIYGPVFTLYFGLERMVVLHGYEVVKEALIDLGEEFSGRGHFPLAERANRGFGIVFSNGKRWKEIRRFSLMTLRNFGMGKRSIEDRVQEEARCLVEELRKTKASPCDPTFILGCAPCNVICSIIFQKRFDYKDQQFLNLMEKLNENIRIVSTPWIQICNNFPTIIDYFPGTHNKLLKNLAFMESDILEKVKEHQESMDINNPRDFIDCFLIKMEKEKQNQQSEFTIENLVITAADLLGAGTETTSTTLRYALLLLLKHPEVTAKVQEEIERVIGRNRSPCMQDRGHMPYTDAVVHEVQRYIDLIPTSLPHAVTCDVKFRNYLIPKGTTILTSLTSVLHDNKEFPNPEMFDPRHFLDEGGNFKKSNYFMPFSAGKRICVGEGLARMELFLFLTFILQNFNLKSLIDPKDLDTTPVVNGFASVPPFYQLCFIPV
Summary of the method: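 Inhibition of CYP2C19 was scored from loss of luminescence in a P450-Glo proluciferin substrate assay, NADPH-started and run 1 h at 37C, with ketoconazole as positive control.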

[9] = molecular target: Cytochrome P450 2C9 (Homo sapiens) (UniProt P11712); test: Cytochrome P450 Family 2 Subfamily C Member 9 (CYP2C9) small molecule antagonists: luciferase reporter qHTS assay (AID 1671198); also: nearly all actives have a fitted effect of over 50% in size; also: potency is read from the fitted curve at half-maximal effect; as to activity change, negative = inhibition: series mostly up to about 120 µM
Chain of Cytochrome P450 2C9 (Homo sapiens) (P11712 whole entry, looked up): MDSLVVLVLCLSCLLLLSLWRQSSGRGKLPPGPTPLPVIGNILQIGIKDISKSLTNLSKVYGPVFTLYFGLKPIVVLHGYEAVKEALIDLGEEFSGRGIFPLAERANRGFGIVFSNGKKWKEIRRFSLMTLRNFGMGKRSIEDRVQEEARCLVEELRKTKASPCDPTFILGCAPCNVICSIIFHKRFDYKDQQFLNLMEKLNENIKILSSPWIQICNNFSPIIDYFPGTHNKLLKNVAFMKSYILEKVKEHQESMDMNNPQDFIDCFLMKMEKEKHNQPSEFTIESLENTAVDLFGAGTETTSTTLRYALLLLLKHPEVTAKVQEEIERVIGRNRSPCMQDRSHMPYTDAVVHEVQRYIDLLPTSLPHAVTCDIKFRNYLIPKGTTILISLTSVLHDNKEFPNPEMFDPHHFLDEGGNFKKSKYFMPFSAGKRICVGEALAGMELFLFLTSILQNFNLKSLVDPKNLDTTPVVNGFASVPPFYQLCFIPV
Summary of the method: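 Enzyme-substrate mix preincubated with compound 10 min at room temperature; reaction started with NADPH regeneration solution, 1 h 37C. Luminescent luciferin product read after 20 min detection reagent.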

[10] = molecular target: Cytochrome P450 1A2 (Homo sapiens) (UniProt P05177); test: Cytochrome P450 Family 1 Subfamily A Member 2 (CYP1A2) small molecule antagonists: luciferase reporter qHTS assay (AID 1671199); also: nearly all actives have a fitted effect of over 50% in size; also: potency is read from the fitted curve at half-maximal effect; as to activity change, negative = inhibition: series mostly up to about 120 µM
Chain of Cytochrome P450 1A2 (Homo sapiens) (P05177 whole entry, looked up): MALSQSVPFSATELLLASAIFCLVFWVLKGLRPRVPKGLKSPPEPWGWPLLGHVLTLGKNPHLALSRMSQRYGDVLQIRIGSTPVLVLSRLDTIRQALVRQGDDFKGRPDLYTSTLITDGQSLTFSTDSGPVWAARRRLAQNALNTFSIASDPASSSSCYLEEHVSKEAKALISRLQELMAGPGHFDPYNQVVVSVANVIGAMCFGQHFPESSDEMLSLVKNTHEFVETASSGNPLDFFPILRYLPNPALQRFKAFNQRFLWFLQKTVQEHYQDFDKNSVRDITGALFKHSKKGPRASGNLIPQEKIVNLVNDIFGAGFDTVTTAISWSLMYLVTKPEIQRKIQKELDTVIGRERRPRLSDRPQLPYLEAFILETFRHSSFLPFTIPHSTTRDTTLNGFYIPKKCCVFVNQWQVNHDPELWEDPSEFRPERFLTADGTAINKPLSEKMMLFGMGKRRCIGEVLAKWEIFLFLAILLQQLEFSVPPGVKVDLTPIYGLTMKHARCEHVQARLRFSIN
Summary of the method: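 CYP1A2 turnover of a luminogenic substrate was quantified after 1 h with NADPH regeneration at room temperature. Furafylline served as positive control.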

[11] = molecular target: Cytochrome P450 3A4 (Homo sapiens) (UniProt P08684); test: Cytochrome P450 Family 3 Subfamily A Member 4 (CYP3A4) small molecule antagonists: luciferase reporter qHTS assay (AID 1671201); also: nearly all actives have a fitted effect of over 50% in size; also: potency is read from the fitted curve at half-maximal effect; as to activity change, negative = inhibition: series mostly up to about 120 µM
Chain of Cytochrome P450 3A4 (Homo sapiens) (P08684 whole entry, looked up): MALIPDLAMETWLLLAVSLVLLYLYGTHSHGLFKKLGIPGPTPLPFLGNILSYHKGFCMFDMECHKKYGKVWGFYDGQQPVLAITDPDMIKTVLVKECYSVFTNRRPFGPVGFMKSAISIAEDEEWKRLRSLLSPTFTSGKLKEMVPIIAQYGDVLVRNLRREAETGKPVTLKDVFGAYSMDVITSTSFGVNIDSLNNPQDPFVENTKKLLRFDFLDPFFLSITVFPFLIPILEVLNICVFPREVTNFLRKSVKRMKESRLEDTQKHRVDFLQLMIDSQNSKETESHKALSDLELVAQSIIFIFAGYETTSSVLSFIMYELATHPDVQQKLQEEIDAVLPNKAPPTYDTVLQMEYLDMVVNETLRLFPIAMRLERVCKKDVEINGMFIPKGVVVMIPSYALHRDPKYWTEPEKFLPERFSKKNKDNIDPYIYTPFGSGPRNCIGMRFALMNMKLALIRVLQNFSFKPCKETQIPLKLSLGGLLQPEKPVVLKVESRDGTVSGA
Summary of the method: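 Compounds in DMSO were pin-transferred onto CYP3A4 enzyme-substrate mix and held 10 min at room temperature. NADPH regenerating solution started the reaction for 1 h; luciferin detection reagent stopped it, and luminescence was read after 20 min.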

[12] = molecular target: Nuclear receptor subfamily 1 group I member 2 (Homo sapiens) (UniProt O75469); test: Human pregnane X receptor (PXR) activation by small molecules, qHTS assay (AID 1346985); also: nearly all actives have a fitted effect of over 40% in size; also: potency is read from the fitted curve at half-maximal effect
Summary of the method: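 DPX-2 cells (HepG2 co-transfected with a PXR response element and a CYP3A4-promoter luciferase construct) were seeded at 2,000 per well, rested 5 hr at 37C, then exposed to DMSO-dissolved compounds for 24 hr. Activation was read as luciferase luminescence.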

[13] = molecular target: Voltage-gated inwardly rectifying potassium channel KCNH2 (Homo sapiens) (UniProt Q12809); test: Human Ether-a-go-go-Related Gene (hERG) channel small molecule antagonists: fluorescence cell-based qHTS assay (AID 1671200); also: nearly all actives have a fitted effect of over 50% in size; also: potency is read from the fitted curve at half-maximal effect;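 as to activity change, negative = inhibition: hERG-expressing U2OS cells given a thallium stimulus after FluxOR II dye loading; series mostly up to about 77 µM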
Chain of Voltage-gated inwardly rectifying potassium channel KCNH2 (Homo sapiens) (Q12809 whole entry, looked up): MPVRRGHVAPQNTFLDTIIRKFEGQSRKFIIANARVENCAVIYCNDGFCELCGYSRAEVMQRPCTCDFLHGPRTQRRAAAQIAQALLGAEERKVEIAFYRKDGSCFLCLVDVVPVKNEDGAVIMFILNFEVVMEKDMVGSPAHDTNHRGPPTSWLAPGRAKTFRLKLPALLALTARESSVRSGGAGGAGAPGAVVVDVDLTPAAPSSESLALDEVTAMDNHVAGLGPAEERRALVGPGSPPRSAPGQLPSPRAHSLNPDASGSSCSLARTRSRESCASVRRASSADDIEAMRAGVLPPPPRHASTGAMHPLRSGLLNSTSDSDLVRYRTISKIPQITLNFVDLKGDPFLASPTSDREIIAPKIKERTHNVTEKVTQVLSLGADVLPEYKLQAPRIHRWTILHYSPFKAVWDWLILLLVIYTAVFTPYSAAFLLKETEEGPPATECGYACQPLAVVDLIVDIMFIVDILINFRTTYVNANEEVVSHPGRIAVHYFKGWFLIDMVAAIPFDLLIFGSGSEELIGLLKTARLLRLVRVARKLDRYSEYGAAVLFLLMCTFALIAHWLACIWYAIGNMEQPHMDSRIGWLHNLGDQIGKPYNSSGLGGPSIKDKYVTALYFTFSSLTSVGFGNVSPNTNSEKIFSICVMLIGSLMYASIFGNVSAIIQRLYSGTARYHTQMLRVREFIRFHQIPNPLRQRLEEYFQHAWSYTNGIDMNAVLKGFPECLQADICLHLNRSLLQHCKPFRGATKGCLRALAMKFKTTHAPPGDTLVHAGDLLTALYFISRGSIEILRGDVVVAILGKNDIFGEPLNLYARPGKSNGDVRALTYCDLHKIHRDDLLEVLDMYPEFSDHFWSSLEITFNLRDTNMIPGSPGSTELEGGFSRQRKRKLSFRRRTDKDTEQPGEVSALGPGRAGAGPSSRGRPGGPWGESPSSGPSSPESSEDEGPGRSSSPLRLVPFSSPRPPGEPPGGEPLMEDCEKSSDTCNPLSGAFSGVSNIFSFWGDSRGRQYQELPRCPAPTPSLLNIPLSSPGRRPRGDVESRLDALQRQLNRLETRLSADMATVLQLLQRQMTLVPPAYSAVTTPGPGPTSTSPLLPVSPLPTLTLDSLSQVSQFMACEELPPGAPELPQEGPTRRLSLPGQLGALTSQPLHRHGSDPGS
Summary of the method: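 Channel function was assessed by thallium flux. Cells seeded the previous day and kept at 37 C took up FluxOR II dye over 1 h in the dark at room temperature, then sat another 10 min before stimulation.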

[14] = molecular target: Nuclear receptor subfamily 1 group I member 2 (Homo sapiens) (UniProt O75469); test: Human pregnane X receptor (PXR) small molecule agonists, qHTS assay (AID 1346982); also: nearly all actives have a fitted effect of over 35% in size; also: potency is read from the fitted curve at half-maximal effect
Summary of the method: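 We seeded PXR-Luc HepG2 cells in assay medium containing 5% charcoal-stripped FBS, added compounds 5 hr later, incubated 24 hr, and read luminescence with ONE-Glo reagent.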
% is scaled to controls: 0 for no effect and ±100 for the full control effect.

OC(C#CCN1CCCC1)(c1ccccc1)c1ccccc1
inactive: Potency [1] | Potency [2] | Potency [3] | Potency [4] | max activation [5] 1.06% | Potency [10]
active: Potency [6] 15.8 µM | Potency [7] 11 µM | Potency [8] 2.45 µM | Potency [9] 15.5 µM

CN1C[C@H]2c3ccccc3Oc3ccc(Cl)cc3[C@@H]2C1
active: Potency [7] 0.11 µM | Potency [10] 7.76 µM
inactive: Potency [1] | Potency [2] | Potency [3] | Potency [4] | Potency [8] | Potency [11]

COc1cc2nc(N(C)CCCNC(=O)C3CCCO3)nc(N)c2cc1OC (stereo not drawn)
active: Potency [2] 21.1 µM
inactive: Potency [1] | Potency [3] | Potency [4] | max activation [5] -4.32% | Potency [6] | Potency [12] | Potency [8] | Potency [10] | Potency [13] | Potency [11]

Cc1oc(-c2ccccc2)nc1CCOc1cccc2c1ccn2CCC(=O)O
inactive: Potency [1] | Potency [3] | Potency [14] | Potency [7] | Potency [10] | Potency [13] | Potency [11]
active: Potency [2] 34.4 µM | Potency [4] 34.4 µM | Potency [9] 22.4 µM

O=C1CCC(=O)O1
inactive: Potency [1] | Potency [2] | Potency [4] | Potency [8] | Potency [9] | Potency [10] | Potency [13] | Potency [11]

C=CCOC(=O)CCC1CCCCC1
inactive: Potency [1] | Potency [2] | Potency [3] | Potency [4] | Potency [14] | Potency [7] | Potency [8] | Potency [9] | Potency [10] | Potency [13] | Potency [11]

CC(=O)c1ccc2c(c1)N(CCCN(C)C)c1ccccc1S2
active: Potency [7] 1.95 µM | Potency [10] 11 µM
inactive: Potency [1] | Potency [3] | max activation [5] -2.15% | Potency [6] | Potency [12] | Potency [9] | Potency [11]

C/C=C(/C(=C/C)c1ccc(OC(C)=O)cc1)c1ccc(OC(C)=O)cc1
active: Potency [8] 17.4 µM
inactive: Potency [1] | Potency [3] | Potency [4] | Potency [7] | Potency [10] | Potency [13] | Potency [11]

Cc1ccc(C(=O)Oc2ccc(C(O)CNC(C)(C)C)cc2OC(=O)c2ccc(C)cc2)cc1 (stereo not drawn)
active: Potency [13] 6.74 µM
inactive: Potency [1] | Potency [4] | Potency [8]

CCN(CC)CCOC(=O)C(c1ccccc1)C1CCCCC1 (stereo not drawn)
active: Potency [12] 25.1 µM | Potency [7] 1.1 µM | Potency [10] 3.63 µM | Potency [13] 6.01 µM
inactive: Potency [3] | max activation [5] 1.58% | Potency [6] | Potency [9]

C[Si](C)(CCCN)O[Si](C)(C)CCCN
active: Potency [8] 39.9 µM | Potency [11] 2.52 µM
inactive: Potency [1] | Potency [3] | Potency [4] | Potency [14] | Potency [13]

C/C(=C(\CCOP(=O)(O)O)SC(=O)c1ccccc1)N(C=O)Cc1cnc(C)nc1N
inactive: caspase activation [1] 0.0207% [at 8.39 µM] | activity change, negative = cytotoxicity [4] 6.79% [at 8.39 µM] | activity change, negative = inhibition [13] 1.89% [at 6.97 µM]

CC(C)OC(=O)C(C)N(C(=O)c1ccccc1)c1ccc(F)c(Cl)c1 (stereo not drawn)
inactive: Potency [1] | Potency [3] | Potency [7] | Potency [13]
active: Potency [14] 2.73 µM | Potency [8] 3.56 µM | Potency [11] 89.4 µM

CC(C)CC(=O)C1C(=O)c2ccccc2C1=O
active: Potency [2] 61.1 µM | Potency [8] 39.9 µM | Potency [9] 17.8 µM | Potency [10] 35.6 µM
inactive: Potency [13] | Potency [11]

CCCCCCCCCCCCCCCCCCOS(=O)(=O)O
inactive: Potency [1] | Potency [3] | Potency [4] | Potency [13] | Potency [11]

CCCCCCCC#N
inactive: Potency [2] | Potency [3] | Potency [4] | Potency [7] | Potency [8] | Potency [9] | Potency [13] | Potency [11]

Clc1ccc(Cn2c(CN3CCCC3)nc3ccccc32)cc1
inactive: Potency [3] | Potency [4]
active: Potency [7] 1.74 µM | Potency [8] 0.776 µM | Potency [9] 15.5 µM | Potency [10] 18.2 µM | Potency [13] 1.34 µM

O=C(Nc1ccccc1)c1ccccc1O
active: Potency [14] 6.86 µM | Potency [7] 35.6 µM | Potency [8] 22.4 µM | Potency [9] 31.7 µM | Potency [10] 5.03 µM
inactive: Potency [1] | Potency [13] | Potency [11]
